In the supplement of paper PMC12669032:
Values without a mark were called inactive.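 How the source made its calls: active = AUC reduced over 20% with Padj below 0.05 in at least 2 of 3 replicates; inactive = otherwise.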

Experiments:
Experiment in all cases: growth AUC relative to DMSO control (median of replicates) (fraction); higher = more growth (less inhibition), active = hit call of the paper
Conditions in all cases: 20 µM; 24 h
Coprococcus comes = system: Coprococcus comes
In short: (§1)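 Gut bacteria were grown singly in mGAM at 37 °C without oxygen, from OD600 0.05, alongside 20 µM compound in 1% DMSO, and OD600 was read each hour for 24 h. Area under the growth curve was normalised to the median of solvent-only wells per plate, or to row and column medians on the industrial chemical plate. The minimum OD was set to 0 beforehand, and the reported value is the median of three biological replicates grown on separate days.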

Escherichia coli ED1a = system: Escherichia coli ED1a
In short: as §1

Escherichia coli IAI1 = system: Escherichia coli IAI1
In short: as §1

Eubacterium rectale = system: Eubacterium rectale
In short: as §1

[1] = system: Fusobacterium nucleatum subsp. animalis
In short: as §1

Lactobacillus gasseri = system: Lactobacillus gasseri
In short: as §1

Lactobacillus paracasei = system: Lactobacillus paracasei
In short: as §1

Odoribacter splanchnicus = system: Odoribacter splanchnicus
In short: as §1

[2] = system: Parabacteroides distasonis
In short: as §1

Parabacteroides merdae = system: Parabacteroides merdae
In short: as §1

Roseburia intestinalis = system: Roseburia intestinalis
In short: as §1

Streptococcus salivarius = system: Streptococcus salivarius
In short: as §1

Structure (SMILES)	growth AUC (Coprococcus comes)	growth AUC (Escherichia coli ED1a)	growth AUC (Escherichia coli IAI1)	growth AUC (Eubacterium rectale)	growth AUC [1]	growth AUC (Lactobacillus gasseri)	growth AUC (Lactobacillus paracasei)	growth AUC (Odoribacter splanchnicus)	growth AUC [2]	growth AUC (Parabacteroides merdae)	growth AUC (Roseburia intestinalis)	growth AUC (Streptococcus salivarius)
FC(F)(F)c1cccc(C(c2ccccc2)(c2ccccc2)n2cncn2)c1	0.713	0.975	0.959	0.646 (active)	0.899	0.851	1.11	1.03	0.842	0.619 (active)	0.911	0.94
NC(=O)c1c(Cl)cccc1Cl	0.984	1.01	0.983	1.09	1.1	0.917	1.03	1.07	0.99	0.996	0.906	0.991
CC(C)CNC(=O)N1CCNC1=O	1.01	1.02	1.02	1.02	1.07	1.05	1.04	1.06	0.956	1.01	1.1	0.995
O=C1NCC[n+]2ccccc21.[Br-]	1.02	0.966	0.978	1.07	0.908	0.882	0.961	0.968	0.923	0.972	0.992	0.987
CN(C)C(=O)SCCCCOc1ccccc1	0.968	0.98	0.962	1.12	0.958	1.01	0.975	0.981	0.938	0.961	0.998	0.99
CCOc1ccc(NC(=O)OC(C)C)cc1OCC	0.942	1.01	1.04	1.21	1.09	0.99	0.835	0.722 (active)	0.989	0.998	1	0.975
CCCCOC(=O)[C@@H](C)Oc1ccc(Oc2ccc(C(F)(F)F)cn2)cc1	0.961	0.989	0.997	0.918	0.789	0.915	0.993	0.977	0.844	0.96	0.973	0.969
NC(=O)C1CO1 (stereo not given)	0.93	0.957	0.946	0.989	0.923	0.995	1.02	0.949	0.895	0.946	0.855	1.01
CC(C)c1cc(Oc2ccccc2)cc(C(C)C)c1NC(=S)NC(C)(C)C	0.896	1.01	1.01	0.45 (active)	0.911	0.978	1.03	0.989	1.05	0.957	0.926	0.992
COC(=O)C(C)Oc1ccc(Oc2ncc(C(F)(F)F)cc2Cl)cc1 (stereo not given)	1.02	0.972	0.987	1.05	0.954	0.84	0.995	1.03	0.834	0.963	1.01	0.954
Cc1c(C(=O)c2c[nH]n(C)c2=O)ccc(S(C)(=O)=O)c1C1=NOCC1	1.02	0.984	0.981	0.99	0.972	0.999	0.954	1.04	1.04	1	0.987	1.01
CC(C)NS(=O)(=O)NC(=O)c1cc(-n2c(=O)cc(C(F)(F)F)[nH]c2=O)c(F)cc1Cl	0.998	1.02	1.03	1.01	1.03	0.974	0.991	0.977	1.05	0.983	1	1
CNC(=O)Sc1ccc(OS(C)(=O)=O)cc1	1.02	1.01	1.02	1.54	1.09	0.933	0.953	0.864	0.817	0.938	0.992	0.937
CCN(CC)c1nc(C)cc(=O)[nH]1	1.04	0.995	0.998	0.907	1.06	0.998	0.989	1.03	1	1	1.01	1.04
COC(=O)COc1ccc(Cl)cc1C	1.04	0.969	1.01	0.979	1.03	1.01	1.03	1.01	1.01	1.03	0.975	1.01
Cc1cc(C2CC2)nc(Nc2ccc(O)cc2)n1	0.998	0.989	1.01	0.903	0.955	1.19	1.01	0.965	1.03	0.982	1.01	1.01
CCCCCCCCCC[N+](C)(C)Cc1ccccc1.[Cl-]	0.9	1	0.969	0.91	1.02	0.712	1.06	0.926	0.847	0.91	0.885	0.926
CNC(=O)Nc1nc2ccccc2s1	1.01	0.999	0.984	1.03	1	0.944	0.953	1.05	0.984	1.03	0.983	0.965
COC1CCC2(CC1)NC(=O)C(O)(c1cc(C)ccc1C)C2=O (stereo not given)	1.03	1.01	1.02	1.1	1.16	1.02	1.06	1.06	1.02	1.06	1.01	1.01
CCOc1ccc(C2(C(=O)OC(C#N)c3cccc(Oc4ccccc4)c3)CC2(Cl)Cl)cc1 (stereo not given)	1.03	1.01	0.981	1.06	1.07	0.848	1	1.03	0.93	0.943	0.951	0.891
CCOC(=O)C(C)Oc1ccc(Oc2cnc3cc(Cl)ccc3n2)cc1 (stereo not given)	1.01	0.997	1.04	1.09	1.03	1.04	0.95	1.02	0.971	0.956	1.02	1.05
Oc1ccccc1	1.03	1	0.983	0.983	1.04	1.08	1.04	0.984	1.04	1.01	1.04	0.987
CC(C)c1ccccc1	0.983	0.987	0.999	0.968	0.92	1.17	0.996	0.999	1.04	1.02	0.991	0.968
CCOC(=O)C1=NN(c2ccc(Cl)cc2Cl)C(C)(C(=O)OCC)C1 (stereo not given)	0.97	0.993	0.989	0.903	0.985	1.06	0.883	1.04	0.918	0.928	0.952	0.994
CCCNCCOc1c(Cl)cc(Cl)cc1Cl	0.927	0.944	0.953	0.924	0.918	0.953	0.966	0.999	0.972	0.997	0.946	0.964
